# From PubChem
# Compounds with a hit are over-represented: about 2.8% of the library has one in this group of screens.
# PTHR1 agonist: agonists of human PTHR1 parathyroid hormone receptor. Q03431. HEK293 GP2 PTHR1 cells, GloSensor cAMP luminescence, 1 h. Potency, µM (titrated, usually from 115 µM), without a hit: at the top dose activation, most hits filed as activators. actives 0.075% (n = 410,000). AID 743266; also: potency is read from the fitted curve at half-maximal effect; nearly all actives have a fitted effect of over 55% in size
#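 HEK-293-derived GP2 cells expressing PTHR1 and a GloSensor cAMP reporter, 3,000/well, plated overnight, given luciferin plus IBMX (each 0.5 mM as added) for 1 h at 37 °C, then compound for 1 h at 37 °C. Luminescence was read after 15 min at room temperature.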
# D3 antag: antagonists of human D3 dopamine receptor; P35462; D3R cells, DiscoveRx beta-arrestin luminescence, antagonist mode; hits give low values; max response, negative = inhibition, %; actives 2.5% (n = 360,000); AID 652054; in the data active = max response below about -50%; inconclusive = no clear call, values can overlap the other calls; also: % is scaled to controls: 0 for no effect and ±100 for the full control effect
# Target sequence (P35462 whole entry, looked up): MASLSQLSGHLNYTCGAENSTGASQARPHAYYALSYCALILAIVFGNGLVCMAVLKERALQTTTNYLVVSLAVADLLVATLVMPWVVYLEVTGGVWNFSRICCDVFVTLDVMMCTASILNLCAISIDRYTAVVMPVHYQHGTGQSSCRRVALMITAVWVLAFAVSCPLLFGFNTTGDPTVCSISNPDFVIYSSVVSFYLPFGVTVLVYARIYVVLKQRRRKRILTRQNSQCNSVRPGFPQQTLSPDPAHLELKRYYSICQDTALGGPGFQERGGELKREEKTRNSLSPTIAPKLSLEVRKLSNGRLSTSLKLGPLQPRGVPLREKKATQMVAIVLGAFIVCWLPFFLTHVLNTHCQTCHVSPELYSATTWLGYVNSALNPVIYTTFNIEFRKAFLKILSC
#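 Cells expressing the human receptor were seeded at 1500 cells/well, incubated overnight at 37 degrees C in 5% CO2, then exposed to library compounds with dopamine controls for 90 minutes at 37 degrees C before luminescent detection.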
# D3 ag: agonists of human D3 dopamine receptor | max activation, % | actives 0.58% (n = 410,000) | AID 652048 | P35462 | D3R DiscoveRx beta-arrestin cells, luminescence, 90 min; in the data active = max activation above about 30%; also: 0% is about no effect
#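 Cells at 1500/well, incubated overnight, then treated with pinned compounds (dopamine as control) for 90 min at 37 degrees C. DiscoveRx reagent added for 30 - 60 minutes at room temperature; luminescence read.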
# a7 integrin act: activators of alpha7 integrin expression for muscular dystrophy. Potency, µM (series often up to 38.3 µM), without a hit: at the top dose activation, usual class: activators. actives 0.064% (n = 350,000). AID 624291. alpha7betagal myoblasts, beta-gal FDG fluorescence, 48 h;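 also: potency is read from the fitted curve at half-maximal effect; 100% = response of the positive control SU9516; nearly all actives have a fitted effect of over 60% in size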
#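 alpha7betagal+/- myoblasts (passage 13, 250/well) treated 48 h at 37C with compounds at 1:260 dilution of DMSO stock. Lysed, then beta-galactosidase activity read as FDG fluorescence (ex 480/em 540) after 30 min, with pre-read for autofluorescence.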
# CBFb RUNX1 block: CBF-beta/RUNX1 interaction disruption; Q01196+Q13951; AlphaScreen CBFb-His/RUNX1-biotin binding, biochemical; Potency, µM (doses to about 59.8 µM), for inactives: at the highest dose activity, negative = inhibition, actives largely listed as inhibitors; 230,000 tested, under 10 active; also: % of control where 0% means no effect
#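 Bead-based AlphaScreen assay; binding partners His-tagged CBF-beta and biotinylated RUNX1 at 30 nM each. Compound exposure 15 min after a 20-min protein preincubation; bead step 90 min; all steps at room temperature.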
# MBNL1-CUG inh: MBNL1-poly(CUG) RNA binding inhibition; TR-FRET MBNL1-His/biotin-(CUG)12 binding, 665/545 ratio; Potency, µM (titrated, usually from 57.5 µM), inactives show top-dose activity change, negative = inhibition, usual class: inhibitors; actives 0.036% (n = 280,000); active = well fitted inhibition curve with a large enough effect in the signal ratio, with a control signal flat, not every such curve was filed as active; inconclusive = small, poorly fitted or top-dose-only effect, or effect the other way, or a change in a side signal; inactive = no such curve, though single readings can be large or run the other way; the % refers to the signal ratio; also: potency is read from the fitted curve at half-maximal effect; % is scaled to controls: 0 for no effect and ±100 for the full control effect
#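 MBNL1-His + Biotin-(CUG)12, cpd titration 92 nM–58 uM; Tb anti-His Ab 0.055 ng/ul, SA-XL665 5 nM (final); 60 min RT; ratiometric 665/545 nm, Ex 340 nm; normalized to buffer and full-complex controls.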
# * = called active by the depositor; i = inactive; ? = inconclusive; . = no result given; [ ] = another dose, or the depositor's remark. Unless noted, calls follow the shape of the dose curve; as a rule, active = well fitted curve in the direction sought with a large enough effect; inconclusive = small, poorly fitted or top-dose-only effect, or another doubt; inactive = no such curve, though single readings can be large; an effect the other way counts as inactive or inconclusive.
SMILES,PTHR1 agonist,D3 antag,D3 ag,a7 integrin act,CBFb RUNX1 block,MBNL1-CUG inh
Cc1cc(NC(=O)CCN2CC(C)OC(C)C2)ccc1Br (stereo not drawn),18%,-8,-9,2%,.,-5%
CC1CCCN(CCOc2ccc(Br)cc2)C1 (stereo not drawn),i,-99*,-33,9%,5%,-1%
COc1ccc(C(=O)OCc2c(-c3ccccc3)ncc3ccccc23)cc1,-32%,-50*,-28,9%,.,.
O=C(Nc1ccc(S(=O)(=O)Nc2ncccn2)cc1)c1cc(=O)c2ccccc2o1,i,.,6,.,.,.
CN(C)/C=C1\C(=O)N(C)N=C1C(F)(F)F,i,16,3,-24%,5%,.
O=[N+]([O-])c1ccccc1/C=N/n1c(-c2cccnc2)n[nH]c1=S,3%,-86*,-18,-24%,-1%,7%
O=[N+]([O-])c1cc(Cl)cc(/C=N/Nc2nc3ccccc3s2)c1O,-37%,-60*,-18,0%,?,3%
Cn1c(CC(=O)Nc2ccccc2F)nnc1SCC(=O)N1CCOCC1,i,8,9,9%,.,3%
CCN1CCCC1CNC(=O)c1ccccc1Cl (stereo not drawn),1%,-25,-24,11%,-13%,-3%
CCN1CCCC1CNC(=O)c1cc(S(N)(=O)=O)ccc1OC (stereo not drawn),i,-98*,.,.,-20%,.
O=C(COc1ccccc1)NCC(=O)N/N=C/c1ccc(Cl)cc1,i,-7,-1,?,.,-9%
CCN1C(=O)[C@H]2[C@@H](c3ccc(C(F)(F)F)cc3)N[C@]3(CCCN(Cc4ccco4)C3=O)[C@H]2C1=O,-20%,-22,2,1%,.,.
COc1ccccc1CNS(=O)(=O)CCNC1CCCCC1,-6%,-73*,-25,27%,.,.
O=C(c1cn(-c2ccccc2)nc1-c1cccs1)N1CCN(c2ccccc2)CC1,25%[57.5 µM],23,31*,-19%,-17%,-6%
CC(=O)Nc1ccc(NC(=O)c2cccc(Oc3ccccc3)c2)cc1,i,-51*,-16,0%,.,-2%
Cc1ccc(OCCN2CCC2(C)C(=O)Nc2ccc3c(c2)OCCO3)cc1 (stereo not drawn),-25%,10,7,.,.,.
NC(=O)c1ccc(NCCc2cccs2)cc1,-24%,-50*,-8,.,.,.
CCOc1cc(CNCCSc2nnnn2C)ccc1OCc1ccc(Cl)cc1Cl,-1%,.,-12,.,.,.
COc1cccc(C(NC(C)=O)c2nc(-c3cccc4cccnc34)cs2)c1 (stereo not drawn),i,-14,57*,.,.,.
CC(=O)Nc1ccccc1NC(=O)C/C(C)=N/NC(=O)c1ccc([N+](=O)[O-])c(Cl)c1,i,-58*,-6,-14%,-7%,?
CCN(CC)S(=O)(=O)c1cc(OC)c(Cl)cc1OC,-1%,3,0,-8%,6%,-1%
O=C(COC(=O)c1ccc(Br)o1)Nc1cccc(S(=O)(=O)N2CCCCCC2)c1,-13%[57.5 µM],25,1,-32%,-3%,-1%
Cc1cccc(N(C(=O)Cn2nnc(-c3ccccc3F)n2)C(C(=O)NC(C)(C)C)c2ccncc2)c1 (stereo not drawn),i,1,2,-8%,-6%,4%
COc1ccc(NC(=O)CN(C)C(=O)C2=COCCO2)cc1,i,-59*,1,12%,.,.
O=c1c2ccccc2nc(-c2ccc(Cl)cc2)n1CCCCOc1ccc(F)cc1,i,.,4,.,.,.
SMILES,PTHR1 agonist,D3 antag,D3 ag,a7 integrin act,CBFb RUNX1 block,MBNL1-CUG inh
CCOc1ccc(CCNC(=O)CN2N=C(c3ccccc3)CCC2=O)cc1OCC,-14%,.,-5,.,.,.
CC(=O)N[C@@H]([C@@H](O)[C@H](O)[C@H](O)CO)[C@@H](O)CC(=O)C(=O)O,.,.,8,.,.,.
O=C(Oc1c(Cl)cc(Cl)c2cccnc12)c1ccco1,i,-124*,-4,-18%,-17%,2%
COc1cccc(N2CCN(Cc3ccsc3)CC2)c1,i,-71*,-10,2%,1%,0%
Cc1cccc(Cn2cc3c(=O)n(CC(=O)Nc4cccc(C)c4C)nc-3c3cc(F)ccc32)c1,i,.,5,.,.,.
CC1(Oc2cccc(Cl)c2)CCN(Cc2ccc(OC(F)(F)F)cc2)C1 (stereo not drawn),i,3,2,.,.,.
Cc1ccn2c(Nc3ccccc3)c(-c3ccccn3)nc2c1,i,-74*,-26,-47%,.,23%
CCCc1cc(=O)oc2c(C)c3c(cc12)CN(CCc1ccc(Cl)cc1)CO3,i,.,-30,.,.,.
Cc1onc(-c2c(Cl)cccc2Cl)c1C(=O)N[C@H]1C(=O)N2[C@H]1SC(C)(C)[C@H]2C(=O)O,.,.,.,.,-19%[21.7 µM],.
CC(O)(c1cccnc1)c1nc(-c2cccc(C(F)(F)F)c2)cs1 (stereo not drawn),-11%,1,38*,.,.,.
CCOC(=O)[C@]12CCC=C1N(Cc1cccc3ccccc13)C(=O)[C@H](CC(=O)NCC13CC4CC(CC(C4)C1)C3)C2,i,20,3,.,.,.
C[C@@H]1/C=C\CC(=O)OC[C@H](C)C(=O)N[C@@H](Cc2ccccc2)C(=O)OC1,.,.,.,.,4%[13.1 µM],.
CC(C)CNC(=S)NNC(=O)c1csc2ccccc12,-3%,-66*,-27,3%,-1%,0%
COC(=O)CS(=O)(=O)c1nnc([C@H](Cc2ccccc2)NC(=O)OC(C)(C)C)o1,-47%,-4,6,-47%,8%,3%
CC(=O)C(Cc1ccccc1)NC(=O)COc1ccc2c(c1)OCO2 (stereo not drawn),i,0,-6,?,.,.
COc1ccc(F)c(CN2CCC(n3nccc3NC(=O)C3CCOC3)CC2)c1 (stereo not drawn),i,4,5,14%,.,-1%
CCN(CC)CCCN(C(=O)c1ccco1)c1nc(-c2ccc(Cl)cc2)cs1,i,-50*,-18,-51%,.,-11%
Cc1ccc(SCC(=O)NNC(=O)c2ccccc2)cc1C,i,-70*,-16,-1%,.,0%
